# Structures can show the parent of a compound that is named as a salt.
# Test system: Danio rerio larvae (5 dpf)
# Experiment: startle response to 20-s acoustic pulses, difference vs DMSO (percentage points (treated minus DMSO)); higher = more of the behaviour than the DMSO vehicle control
# Settings: 10 µM; exposure time: 3 h pre-incubation + 3 h imaging
# Procedure: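 5-dpf wild-type zebrafish larvae were imaged in 96-well plates. They were treated with 190 Tocris FDA-approved drugs at 10 µM (1 µl/ml DMSO) for 3 h before and 3 h during imaging at 28.5 °C, 48 larvae per drug. Automated image analysis gave % time moving and optomotor responses. Values are drug group mean minus DMSO vehicle mean (n=844), in percentage points, for 10 behaviours.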
row,SMILES,startle response to 20-s acoustic pulses
1,CC(=O)Oc1ccccc1C(=O)O [Aspirin],-4.27
2,CCCCCOC(=O)Nc1nc(=O)n([C@@H]2O[C@H](C)[C@@H](O)[C@H]2O)cc1F [Capecitabine],3
3,O=C(NCC1CCCCN1)c1cc(OCC(F)(F)F)ccc1OCC(F)(F)F (stereo not given) [Flecainide acetate],1.77
4,CC(=O)NC[C@H]1CN(c2ccc(N3CCOCC3)c(F)c2)C(=O)O1 [Linezolid],2.02
5,NS(=O)(=O)c1cc2c(cc1Cl)NC(C1CC3C=CC1C3)NS2(=O)=O (stereo not given) [Cyclothiazide],-0.96
6,CC/C(=C(\c1ccccc1)c1ccc(OCCN(C)C)cc1)c1ccccc1 [Tamoxifen citrate],-0.535
7,COCCCOc1cc(C[C@@H](C[C@H](N)[C@@H](O)C[C@H](C(=O)NCC(C)(C)C(N)=O)C(C)C)C(C)C)ccc1OC [Aliskiren hemifumarate],-0.0432
8,Nc1ncn([C@H]2C[C@H](O)[C@@H](CO)O2)c(=O)n1 [Decitabine],-0.522
9,COc1c(C)c2c(c(O)c1C/C=C(\C)CCC(=O)O)C(=O)OC2 [Mycophenolic acid],2.15
10,CC1CNc2c(cccc2S(=O)(=O)N[C@@H](CCCNC(=N)N)C(=O)N2CC[C@@H](C)C[C@@H]2C(=O)O)C1 (stereo not given in full) [Argatroban],2.94
11,C=CC(=O)N1CCC[C@@H](n2nc(-c3ccc(Oc4ccccc4)cc3)c3c(N)ncnc32)C1 [Ibrutinib],3.06
12,CCN(CC)CCNC(=O)c1c(C)[nH]c(/C=C2\C(=O)Nc3ccc(F)cc32)c1C [Sunitinib malate],-2.32
13,CCN(Cc1ccncc1)C(=O)C(CO)c1ccccc1 (stereo not given) [Tropicamide],-8.17
14,CCCc1nc(C(C)(C)O)c(C(=O)O)n1Cc1ccc(-c2ccccc2-c2nnn[nH]2)cc1 [Olmesartan],7.62
15,COC(c1ccccc1)(c1ccccc1)[C@H](Oc1nc(C)cc(C)n1)C(=O)O [Ambrisentan],5.96
16,Cc1ccc(-c2cc(C(F)(F)F)nn2-c2ccc(S(N)(=O)=O)cc2)cc1 [Celecoxib],-6.81
17,O=C1CCc2cc(OCCCCc3nnnn3C3CCCCC3)ccc2N1 [Cilostazol],2.19
18,CC[C@H](C)C(=O)O[C@H]1C[C@@H](C)C=C2C=C[C@H](C)[C@H](CC[C@@H]3C[C@@H](O)CC(=O)O3)[C@H]21 [Lovastatin],-0.839
19,CCOc1nc2cccc(C(=O)O)c2n1Cc1ccc(-c2ccccc2-c2noc(=O)[nH]2)cc1 [Azilsartan],3.96
20,COc1cccc2c1C(=O)c1c(O)c3c(c(O)c1C2=O)C[C@@](O)(C(=O)CO)C[C@@H]3O[C@H]1C[C@H](N)[C@H](O)[C@H](C)O1 [Doxorubicin hydrochloride],3.62

row,SMILES,startle response to 20-s acoustic pulses
1,OC(CNCC(O)C1CCc2cc(F)ccc2O1)C1CCc2cc(F)ccc2O1 (stereo not given) [Nebivolol hydrochloride],-6.21
2,COc1ccc([C@@H]2Sc3ccccc3N(CCN(C)C)C(=O)[C@@H]2OC(C)=O)cc1 [Diltiazem hydrochloride],0.061
3,Cn1nnc2c(C(N)=O)ncn2c1=O [Temozolomide],2.71
4,CCCCC1=NC2(CCCC2)C(=O)N1Cc1ccc(-c2ccccc2-c2nnn[nH]2)cc1 [Irbesartan],1.39
5,N#C[C@@H]1C[C@@H]2C[C@@H]2N1C(=O)[C@@H](N)C12CC3CC(CC(O)(C3)C1)C2 [Saxagliptin hydrochloride],4.85
6,Cc1nnc(C(C)C)n1C1C[C@H]2CC[C@@H](C1)N2CC[C@H](NC(=O)C1CCC(F)(F)CC1)c1ccccc1 (stereo in doubt) [Maraviroc],-4.61
7,OCCOCCN1CCN(C2=Nc3ccccc3Sc3ccccc32)CC1 [Quetiapine hemifumarate],-1.65
8,C=C1[C@H](CO)[C@@H](O)C[C@@H]1n1cnc2c(=O)[nH]c(N)nc21 [Entecavir],3.11
9,CNCc1ccc(-c2[nH]c3cc(F)cc4c3c2CCNC4=O)cc1 [Rucaparib camsylate],-4.08
10,CS(=O)(=O)CCNCc1ccc(-c2ccc3ncnc(Nc4ccc(OCc5cccc(F)c5)c(Cl)c4)c3c2)o1 [Lapatinib],-0.481
11,CCC(=O)O[C@]1(C(=O)SCF)[C@H](C)C[C@H]2[C@@H]3C[C@H](F)C4=CC(=O)C=C[C@]4(C)[C@@]3(F)[C@@H](O)C[C@@]21C [Fluticasone propionate],-3.1
12,COc1cc2nc(N3CCN(C(=O)C4COc5ccccc5O4)CC3)nc(N)c2cc1OC (stereo not given) [Doxazosin mesylate],7.2
13,Nc1ncn([C@@H]2O[C@H](CO)[C@@H](O)[C@H]2O)c(=O)n1 [5-Azacytidine],2.64
14,C[C@@H]1C[C@H]2[C@@H]3CCC4=CC(=O)C=C[C@]4(C)[C@@]3(F)[C@@H](O)C[C@]2(C)[C@@]1(O)C(=O)CO [Dexamethasone],-1.79
15,CN(CCOc1ccc(CC2SC(=O)NC2=O)cc1)c1ccccn1 (stereo not given) [Rosiglitazone],-1.12
16,CN(C)CCC[C@@]1(c2ccc(F)cc2)OCc2cc(C#N)ccc21 [Escitalopram oxalate],-6.28
17,CCCCCCCCc1ccc(CCC(N)(CO)CO)cc1,-1.81
18,C[C@]12CC[C@@H]3c4ccc(O)cc4C[C@@H](CCCCCCCCC[S+]([O-])CCCC(F)(F)C(F)(F)F)[C@H]3[C@@H]1CC[C@@H]2O (stereo not given in full),0.769
19,Cc1nc(Nc2ncc(C(=O)Nc3c(C)cccc3Cl)s2)cc(N2CCN(CCO)CC2)n1 [Dasatinib],0.79
20,COc1cc(Nc2c(C#N)cnc3cc(OCCCN4CCN(C)CC4)c(OC)cc23)c(Cl)cc1Cl [Bosutinib],-0.606
